Measurements from PubChem BioAssay (Tox21).
Inconclusive results are not listed. Where a call stands in place of a potency, no number is given. Active and inactive are the calls of the source. Calls come from the whole dose curve; as a rule, active = well fitted cell-killing curve with a large enough effect in the repeat runs; inconclusive = weak or mixed curves, or effect the other way; inactive = flat fitted curve, though single readings scatter.
Potency is the fitted concentration of half-maximal effect.

Test: qHTS assay to identify small molecule agonists of the constitutive androstane receptor (CAR) signaling pathway - cell viability counter screen (AID 1224836); note: nearly all actives have a fitted effect of over 45% in size
Settings: HepG2-CYP2B6-hCAR viability, CellTiter-Fluor, 23 h, PK11195 added to every well; series mostly up to 92.4 µM
From the text: U.S. Tox21 Program National Center for Advancing Translational Sciences [NCATS] NIH Chemical Genomics Center [NCGC] U.S. Environmental Protection Agency [EPA] National Institutes of Environmental Health Sciences [NIEHS] National Toxicology Program [NTP] U.S. Food and Drug Administration [FDA] Tox21 Assay Overview: The constitutive androstane receptor (CAR) is a nuclear receptor which regulates multiple drug metabolizing enzymes (DMEs) and transporters. Activating CAR will generally increase the transcription and subsequent translation of CYP2B6 and CYP3A4. These two DMEs represent about 50% of the drug metabolizing potential in the body. […] Recently, there have also been studies performed indicating CARs role in energy metabolism and cancer therapy. Therefore, inducing CARs activity could have a potential effect on diabetes and cancer. Identifying environmental toxins and compounds which modulate CAR, through the use of the Tox21 10K compound collection, will be an important step in determining the toxicity and potential therapeutic effects these factors will have on the human body. To differentiate true CAR agonists from cytotoxic substances, the assay is multiplexed with a cell viability assay.
Tox21 Assay Protocol Summary: A double-stable (hCAR and CYP2B6-2.2kb) transfected cell line, derived from human hepatoma (HepG2) cells, was utilized for the duration of the quantitative high-throughput screens. The HepG2-CYP2B6-hCAR cells were dispensed at 2500 cells/4 uL/well in 1536-well white solid bottom plates using a Multidrop Combi. After the assay plates were incubated at 37 C/5% CO2 for 4 hrs, 23 nL of compounds at 15 concentrations (from 5-48 columns) or positive control (from 1 to 4 columns) were transferred to the assay plates using a Pintool station. One uL of PK11195 (final concentration = 0.75 uM) was added, using a Flying Reagent Dispenser, inside each well. After a 23 hr incubation period at 37 C/5% CO2, 1 uL of CellTiter-Fluor reagent was added into each well of the assay plates using a Flying Reagent Dispenser. The fluorescence intensity in the plates was then measured using a ViewLux plate reader.
In the case of `CCN(CC)CCOC(=O)c1ccc(N)cc1`, the Potency is reported as “inactive”. With `C1CNCCN1` the Potency was “inactive”. With `CC(C)=CCC/C(C)=C/CO` the Potency was “inactive”. In the case of `CC(O)COc1ccccc1` (stereo not given), the Potency is reported as “inactive”. In the case of `CC(=O)c1ccc(S(=O)(=O)NC(=O)NC2CCCCC2)cc1`, the Potency is reported as “inactive”. In the case of `CC(=O)OC/C=C(C)/C=C/C=C(C)/C=C/C1=C(C)CCCC1(C)C`, the Potency is reported as “inactive”. In the case of `O=C(O)Cc1cccc2ccccc12`, the Potency is reported as “inactive”. In the case of `NCCNc1cccc2ccccc12`, the Potency is reported as “inactive”. In the case of `COc1cc(C=O)ccc1O`, the Potency is reported as “inactive”. In the case of `COC(=O)C1CCC(C(=O)OC)CC1` (stereo not given), the Potency is reported as “inactive”. For `O=C(OCc1ccccc1)c1ccccc1`, the Potency was “inactive”. For `CN(C)Cc1cc(CN(C)C)c(O)c(CN(C)C)c1`, the Potency was “inactive”. For `CCn1cc(C(=O)O)c(=O)c2ccc(C)nc21`, the Potency was “inactive”. For `CC(C)Cc1ccc(C(C)C(=O)O)cc1` (stereo not given), the Potency was “inactive”. In the case of `CCN1CCCC1=O`, the Potency is reported as “inactive”. In the case of `CCCCNC(=O)NS(=O)(=O)c1ccc(N)cc1`, the Potency is reported as “inactive”. For `COc1ccccc1NC(=O)CC(C)=O`, the Potency was “inactive”. With `Cc1cccc(C)c1O` the Potency was “inactive”. In the case of `C=C(C)OC(C)=O`, the Potency is reported as “inactive”. With `O=C(O)CCCCC1CCSS1` (stereo not given) the Potency was “inactive”. For `C/C=C/c1ccc(O)c(OC)c1`, the Potency was “inactive”. For `CC(=O)CCC(C)C`, the Potency was “inactive”. For `NC(=O)OCC(COC(N)=O)c1ccccc1`, the Potency was “inactive”. For `COC(=O)c1ccc(O)cc1`, the Potency was “inactive”. For `C=C(C)C(N)=O`, the Potency was “inactive”. With `Cc1ccc(O)c(-n2nc3ccccc3n2)c1` the Potency was “inactive”. For `NC(=O)NO`, the Potency was “inactive”. For `CCCCCCCCOc1ccc(C(=O)c2ccccc2)c(O)c1`, the Potency was “inactive”. With `CCCCOCCOCCSC#N` the Potency was “inactive”. In the case of `CN/C(=C\[N+](=O)[O-])NCCSCc1ccc(CN(C)C)o1`, the Potency is reported as “inactive”. For `CCOCCO`, the Potency was “inactive”. For `O=c1cc[nH]c(=O)[nH]1`, the Potency was “inactive”. With `Oc1cccc(O)c1` the Potency was “inactive”. In the case of `NC(=O)N1c2ccccc2C=Cc2ccccc21`, the Potency is reported as “inactive”. With `c1ccc2[nH]c(-c3cscn3)nc2c1` the Potency was “inactive”. With `C=CC(=O)NC(C)(C)CS(=O)(=O)O` the Potency was “inactive”. For `C[C@]12CC[C@@H]3c4ccc(O)cc4CC[C@H]3[C@@H]1CCC2=O`, the Potency was “inactive”. With `O=[N+]([O-])c1ccc(O)cc1` the Potency was 50.4 µM (active). In the case of `COc1ccc(C(=O)c2ccccc2)c(O)c1`, the Potency is reported as “inactive”. For `CCCCCCCCCCCCCC(=O)OC(C)C`, the Potency was “inactive”.
